An excerpt weighted towards active compounds, which were near 2.4% of everything screened.
Pol eta inh-1: qHTS for Inhibitors of Polymerase Eta | 390,000 tested, 1.2% active | DNA polymerase eta (Homo sapiens), Q9Y253 | Potency, µM (titrated, usually from 114 µM), for inactives: top-dose activity change, negative = inhibition, most hits filed as inhibitors | recombinant Pol eta, fluorescent DNA replication assay; note: % is set by controls: 0 for no effect and ±100 for the full control effect
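Pol eta at 10 nM preincubated with compounds 15 min at room temperature; reaction started with fluorescent substrate (50 nM final) and read kinetically at 0 and 10 min.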
POLB inh: qHTS Assay for Inhibitors of DNA Polymerase Beta | Pol beta primer extension/strand displacement, fluorescence kinetic | Potency, µM (highest dose often 114 µM), for the others: at the top dose activity change, negative = inhibition, usual class: inhibitors | 340,000 tested, 1.3% active | P06746; note: % is set by controls: 0 for no effect and ±100 for the full control effect
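Kinetic readout of DNA synthesis with strand displacement by Pol beta. Compound and 10 nM enzyme sit 15 min at room temperature; 50 nM substrate starts the reaction, read immediately and at 10 min.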
APE1 inh-1: qHTS Assay for Inhibitors of the Human Apurinic/apyrimidinic Endonuclease 1 (APE1); recombinant APE1, TAMRA/BHQ-2 abasic DNA cleavage fluorescence; Potency, µM (titrated, usually from 65.8 µM), without a hit: at the highest dose activity change, negative = inhibition, hits mostly inhibitors; AID 2517, 2012; 350,000 tested, 0.35% active;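 note: plate controls were vehicle for no effect and reference inhibitor for full effect; nearly all actives have a fitted effect of over 55% in size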
Target sequence (P27695 whole entry, looked up): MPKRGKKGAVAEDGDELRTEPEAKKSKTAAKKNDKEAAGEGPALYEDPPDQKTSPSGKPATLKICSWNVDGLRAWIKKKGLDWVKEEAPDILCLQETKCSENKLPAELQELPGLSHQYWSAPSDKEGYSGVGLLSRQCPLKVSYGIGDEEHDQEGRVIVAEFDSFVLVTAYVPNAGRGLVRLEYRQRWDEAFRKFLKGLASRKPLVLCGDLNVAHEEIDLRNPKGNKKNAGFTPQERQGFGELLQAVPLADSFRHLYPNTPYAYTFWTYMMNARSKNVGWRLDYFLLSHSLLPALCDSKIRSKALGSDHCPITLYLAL
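Step 1: APE1 (0.75 nM) with compound, 15 min RT. Step 2: add 50 nM fluorophore/quencher THF duplex. Step 3: three fluorescence reads 60 s apart (525/598 nm); read 3 minus read 1 = reaction progress.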
POLK inh: qHTS for Inhibitors of Polymerase Kappa | DNA polymerase kappa (Homo sapiens), Q9UBT6 | purified Pol kappa, fluorescent DNA synthesis assay, 10 min | Potency, µM (top dose mostly 107 µM), inactives show at the top dose activity, negative = inhibition, usual class: inhibitors | 400,000 tested, 0.53% active; note: % is set by controls: 0 for no effect and ±100 for the full control effect
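Readout: fluorescence, taken kinetically at 0 and 10 min. Conditions: 10 nM Pol kappa, 15 min RT compound preincubation, 50 nM substrate final. Controls: enzyme-free buffer wells.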
GLS inhibitor: qHTS for Inhibitors of Glutaminase (GLS); GLS enzymatic activity, qHTS titration; 410,000 tested, 0.21% active; Potency, µM (titrated, usually from 45.5 µM), for the others: at the highest dose activity change, negative = inhibition, most hits filed as inhibitors; AID 624170, 2012; note: % is set by controls: 0 for no effect and ±100 for the full control effect
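Two-point fluorescence kinetic (t0, 30 min RT) for hKGA; glutamate detected via glutamate oxidase–HRP–Amplex Red. Substrate: 1 mM L-glutamine solution; buffer 45 mM KH2PO4, pH 8.2.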
POLI inh: qHTS for Inhibitors of Polymerase Iota; Pol iota fluorescent replication assay, 10 min; Potency, µM (highest dose often 115 µM), without a hit: at the top dose activity, negative = inhibition, hits mostly inhibitors; 390,000 tested, 1% active
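Fluorescent replication assay read twice, at 0 min and 10 min after adding 50 nM (final) substrate. Enzyme (10 nM) and compounds were first incubated 15 min at room temperature; enzyme-free buffer wells were negative controls.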
APE1 dye cs: Counterscreen for APE1 Inhibitors: Fluorescent Dye Displacement Assay | shares compounds with APE1 inh-1 | DNA fluorescent dye displacement counterscreen, fluorescence | Potency, µM (top dose mostly 28.5 µM), without a hit: at the highest dose activity change, negative = inhibition, hits mostly inhibitors | 480 tested, 7% active;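 note: loss of thiazole orange fluorescence as the dye is displaced from duplex DNA; 0% = ThO with dsDNA and no compound and -100% = ThO without dsDNA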
EndoIV counter: Counterscreen for APE1 Inhibitors: qHTS Assay for Inhibitors of Endonuclease IV. shares compounds with APE1 inh-1. E. coli Endo IV, fluorogenic AP-site DNA cleavage. 560 tested, 4% active. Potency, µM (top dose mostly 27.1 µM), without a hit: top-dose activity change, negative = inhibition, usual class: inhibitors;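 note: plate controls were uninhibited enzyme wells for no effect and no enzyme buffer wells for full effect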
APE1 inh-2: Confirmation qHTS Assay for Inhibitors of the Human Apurinic/apyrimidinic Endonuclease 1 (APE1) | Potency, µM (top dose mostly 57.1 µM), without a hit: at the top dose activity change, negative = inhibition, hits mostly inhibitors | AID 2572, 2010 | purified APE1, fluorogenic abasic-site DNA cleavage | 750 tested, 44% active | shares compounds with APE1 inh-1; note: % is set by controls: 0 for no effect and ±100 for the full control effect; nearly all actives have a fitted effect of over 30% in size
APE1 FP inh: qHTS FP-Based Assay for Inhibitors of the Human Apurinic/apyrimidinic Endonuclease 1 (APE1); APE1 binding to TAMRA-labelled double-stranded DNA, fluorescence polarization displacement; Potency, µM (doses to about 28.5 µM), inactives show at the top dose activity, negative = inhibition, hits mostly inhibitors; 480 tested, 7% active; AID 2573, 2010; shares compounds with APE1 inh-1; note: % is set by controls: 0 for no effect and ±100 for the full control effect
TbPGK inh: qHTS for inhibitors of Phosphogylcerate Kinase: Hit Validation Screen | shares compounds with POLK inh | TbPGK coupled GAPDH assay, Kinase-Glo luminescence | Potency, µM (highest dose often 57.5 µM), for inactives: at the top dose activity change, negative = inhibition, usual class: inhibitors | 500 tested, 79% active; note: % is set by controls: 0 for no effect and ±100 for the full control effect; nearly all actives have a fitted effect of over 65% in size
Pol iota confirm: qHTS for Inhibitors of Polymerase Iota: Confirmatory Assay for Cherry-picked Compounds; shares compounds with POLK inh; Pol iota primer extension, TAMRA/BHQ fluorescence; Potency, µM, most hits filed as inhibitors; 1,500 tested, 77% active
Pol eta inh-2: qHTS for Inhibitors of Polymerase Eta: Confirmatory Assay for Cherry-picked Compounds; shares compounds with Pol eta inh-1; Pol eta primer extension, TAMRA/BHQ fluorescence, 10 min; Potency, µM, most hits filed as inhibitors; 2,600 tested, 64% active; AID 720502, 2013
The depositor's hits bear a star; ? = inconclusive; . = not tested or not shown. Calls come from the whole dose curve; as a rule, active = well fitted curve in the direction sought with a large enough effect; inconclusive = small, poorly fitted or top-dose-only effect, or another doubt; inactive = no such curve, though single readings can be large; an effect the other way counts as inactive or inconclusive. Potency is the fitted concentration of half-maximal effect.

SMILES	Pol eta inh-1	POLB inh	APE1 inh-1	POLK inh	GLS inhibitor	POLI inh	APE1 dye cs	EndoIV counter	APE1 inh-2	APE1 FP inh	TbPGK inh	Pol iota confirm	Pol eta inh-2
COc1ccc(/C=N/NC(=O)c2cc(O)c(O)c(O)c2)cc1Cn1cc([N+](=O)[O-])cn1	2.8µM*	0.56µM*	1.6µM*	4µM*	27%	3.2µM*	?	96%	1.3µM*	-10%	?	8.4*	15*
O=C(Nc1nccs1)c1cn(-c2ccccc2)nc1-c1ccncc1	?	3%	7%	?	?	51%	.	.	-17%	.	.	.	.
CCOc1ccc(C(C)=O)cc1CN1C(=O)NC2(CCCCC2C)C1=O (stereo unspecified)	-1%	23%	0%	1%	0%	-12%	.	.	.	.	.	.	.
Cc1ccc(NC(=O)CN2C(=O)S/C(=C/c3ccc(-c4cc(C(=O)O)ccc4C)o3)C2=O)cc1C	20µM*	7.1µM*	?	79µM*	?	22µM*	149%	-4%	7.1µM*	10µM*	7.3µM*	.	.
O=C1CC(=O)N(Cc2ccco2)C(=O)N1	3.5µM*	8.9µM*	10µM*	8.9µM*	10µM*	3.2µM*	4%	21%	5.6µM*	-8%	0.92µM*	3.4*	5.4*

Screening results from PubChem.
